# According to the supplement of paper PMC10515830:
# Structures can show the parent of a compound that is named as a salt.
# Key:
# Settings in all cases: 10 µM; exposure time 6 h
# [1] = tested on: Danio rerio larvae (5 dpf); assay: difference in excitability vs DMSO (percentage points); higher = more excitable than DMSO
# Method in brief: (§1)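 Library compounds were tested at 10 µM final in 100 µL egg water on wild-type 5 dpf zebrafish larvae in 96-well plates for 6 h, with 48 larvae per compound. After 3 h, plates at 28.5 ℃ were imaged every 6 s during a 3-h run of moving lines and 100 ms, 400Hz tones. Behaviours were quantified by Z-LaP Tracker and reported as the compound mean less the vehicle control mean, in percentage points.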
# [2] = tested on: Danio rerio larvae (5 dpf); assay: difference in startle response vs DMSO (percentage points); higher = stronger startle than DMSO
# Method in brief: as §1
# [3] = tested on: Danio rerio larvae (5 dpf); assay: difference in activity during first hour vs DMSO (percentage points); higher = more activity than DMSO
# Method in brief: as §1
# [4] = tested on: Danio rerio larvae (5 dpf); assay: difference in habituation to acoustic stimuli vs DMSO (percentage points); higher = more habituation than DMSO
# Method in brief: as §1
# [5] = tested on: Danio rerio larvae (5 dpf); assay: difference in combined optomotor response to red, green and blue moving lines vs DMSO (percentage points); higher = stronger optomotor response than DMSO
# Method in brief: as §1
Structure (SMILES),difference in excitability [1],difference in startle response [2],difference in activity during first hour [3],difference in habituation to acoustic stimuli [4],difference [5]
COc1cc(C(=O)NS(=O)(=O)c2ccccc2C)ccc1Cc1cn(C)c2ccc(NC(=O)OC3CCCC3)cc12 [Zafirlukast],3.02,-0.95,17.6,4.84,-0.091
NC(=O)N1c2ccccc2C=Cc2ccccc21 [Carbamazepine],-5.41,5.12,-2.57,0.458,11.2
COc1cc2c(cc1OC)CC(=O)N(CCCN(C)C[C@H]1Cc3cc(OC)c(OC)cc31)CC2 [Ivabradine (hydrochloride)],8.58,0.00664,14.5,-0.807,9.1
O=C(CCCN1CCC(O)(c2ccc(Cl)cc2)CC1)c1ccc(F)cc1 [Haloperidol],17.7,-2.56,12.4,-7.67,-5.9
CC(C)(S)[C@@H](N)C(=O)O [Penicillamine],1.99,3.43,-11.2,6.31,4.5
NC(=O)[C@@H]1CC[C@@H]2CN1C(=O)N2OS(=O)(=O)O [Avibactam (sodium salt)],1.97,0.773,5.58,4.75,6.37
Clc1ccc(COC(Cn2ccnc2)c2ccc(Cl)cc2Cl)cc1 (stereo not given) [Econazole (nitrate)],7.22,-9.26,-22.1,-11.9,-16.9
NCCCCCC(=O)O [6-Aminocaproic Acid],8.15,-0.142,5.22,0.269,3.43
C[C@]12CC[C@@H]3c4ccc(OS(=O)(=O)O)cc4CC[C@H]3[C@@H]1CCC2=O [Estropipate],1.84,-3.42,-3.25,-2.86,-4.79
C[C@@H]1[C@H](O)[C@@H](C)/C=C/C=C/C=C/C=C/C=C/C=C/C=C/[C@H](O[C@@H]2O[C@H](C)[C@@H](O)[C@H](N)[C@@H]2O)C[C@@H]2O[C@](O)(C[C@@H](O)C[C@@H](O)[C@H](O)CC[C@@H](O)C[C@@H](O)CC(=O)O[C@H]1C)C[C@H](O)[C@H]2C(=O)O [Amphotericin B],-0.355,0.384,4.13,-0.401,1.13
CC(=O)OC[C@H]1O[C@@H]([S-])[C@H](OC(C)=O)[C@@H](OC(C)=O)[C@@H]1OC(C)=O.CCP(CC)CC.[Au+] [Auranofin],6.43,-4.17,11,2.14,-5.02
COc1ccnc(C[S+]([O-])c2nc3cc(OC(F)F)ccc3[nH]2)c1OC (stereo not given) [Pantoprazole],1.4,2.07,3.07,-4.45,5.14
Cc1cn([C@H]2C=C[C@@H](CO)O2)c(=O)[nH]c1=O [Stavudine],7.17,-2.71,-1.82,5.47,4.85
CCCCC[C@](C)(O)/C=C/[C@@H]1[C@@H](C/C=C\CCCC(=O)O)[C@@H](O)C[C@H]1O [15(S)-15-methyl Prostaglandin F2α],1.12,0.545,22.8,1.43,5.47
Fc1ccc([C@@H]2CCNC[C@H]2COc2ccc3c(c2)OCO3)cc1 [Paroxetine (hydrochloride)],11,-3.61,-22.3,-3.35,-11.4
CO[C@H]1C[C@@H]2CC[C@@H](C)[C@@](O)(O2)C(=O)C(=O)N2CCCC[C@H]2C(=O)O[C@H]([C@H](C)C[C@@H]2CC[C@@H](OC(=O)C(C)(CO)CO)[C@H](OC)C2)CC(=O)[C@H](C)/C=C(\C)[C@@H](O)[C@@H](OC)C(=O)[C@H](C)C[C@H](C)/C=C/C=C/C=C/1C [Temsirolimus],7.02,-6.86,-1.53,4.35,0.433
CCOc1nc2cccc(C(=O)OC(C)OC(=O)OC3CCCCC3)c2n1Cc1ccc(-c2ccccc2-c2nn[nH]n2)cc1 (stereo not given) [Candesartan Cilexetil],12.4,-6.23,-2.86,-2.83,-2.76
CCN(CC)C(=S)SSC(=S)N(CC)CC [Disulfiram],12.2,-15.9,38.4,-13,-9.71
Nc1cccc2c1CN(C1CCC(=O)NC1=O)C2=O (stereo not given) [Lenalidomide],-0.5,7.32,0.485,-0.169,5.58
NCCNCCNCCN [Trientine (hydrochloride)],15.9,-0.163,13,-1.81,-9.36
Nc1nc(=S)c2[nH]cnc2[nH]1 [6-Thioguanine],2.87,-3.35,1.36,0.958,6.09
CC1CNc2c(cccc2S(=O)(=O)N[C@@H](CCCNC(=N)N)C(=O)N2CC[C@@H](C)C[C@@H]2C(=O)O)C1 (stereo not given in full) [Argatroban],3.15,2.67,19.4,-4.15,3.46
C[C@H]1CN(C[C@H](Cc2ccccc2)C(=O)NCC(=O)O)CC[C@@]1(C)c1cccc(O)c1 [Alvimopan],3.61,0.764,-3.96,3.02,-3.48
N#Cc1ccc(Oc2ccc3c(c2)COB3O)cc1,-2.19,-0.784,-16.9,-15.1,-18.2
CN1CCC(=C2c3ccccc3CCn3c(C=O)cnc32)CC1 [Alcaftadine],-1.49,3.88,20.6,-3,-2.52

Structure (SMILES),difference in excitability [1],difference in startle response [2],difference in activity during first hour [3],difference in habituation to acoustic stimuli [4],difference [5]
Cc1c(-c2ccccc2)oc2c(C(=O)OCCN3CCCCC3)cccc2c1=O [Flavoxate (hydrochloride)],8.74,1.49,13.3,-3.99,8.27
CCN(CC)CCOc1ccc(C(=C(Cl)c2ccccc2)c2ccccc2)cc1 [Clomiphene (citrate)],-9.14,5.47,-4.03,-5.11,-16.4
S=c1nc[nH]c2nc[nH]c12 [6-Mercaptopurine (hydrate)],6.66,2.46,-5.06,-0.245,1.98
CC(C)C(=O)Nc1ccc([N+](=O)[O-])c(C(F)(F)F)c1 [Flutamide],2.83,-7,-6.35,-14.3,-13.7
CN(N=O)C(=O)N[C@@H](C=O)[C@@H](O)[C@H](O)[C@H](O)CO [Streptozotocin],-0.24,-1.97,-9.76,-6.76,-1.53
Cn1cnc2c(F)c(Nc3ccc(Br)cc3F)c(C(=O)NOCCO)cc21 [Binimetinib],-0.212,-0.502,15.3,-0.78,7.07
Cc1ccccc1C(=O)Nc1ccc(C(=O)N2CCCC(O)c3cc(Cl)ccc32)c(C)c1 (stereo not given) [Tolvaptan],11,1.76,15.8,-0.912,5.47
C[C@@H](O[C@H]1OCCN(Cc2n[nH]c(=O)[nH]2)[C@H]1c1ccc(F)cc1)c1cc(C(F)(F)F)cc(C(F)(F)F)c1 [Aprepitant],9.22,-5.06,6.23,-3.45,4.82
CCc1cc2c(cc1CC)CC(NC[C@H](O)c1ccc(O)c3[nH]c(=O)ccc13)C2 [Indacaterol],-0.786,4.28,-1.22,3.2,-2.46
COc1c(N2CCNC(C)C2)c(F)cc2c(=O)c(C(=O)O)cn(C3CC3)c12 (stereo not given) [Gatifloxacin],15,-3.53,-1.17,2.86,2.83
CN(C)CCOc1ccc(/C(=C(/CCCl)c2ccccc2)c2ccccc2)cc1 [Toremifene (citrate)],4.69,-6.57,9.64,-7.15,-13.3
O=C(CCCN1CC=C(n2c(=O)[nH]c3ccccc32)CC1)c1ccc(F)cc1 [Droperidol],29,-1.85,12.3,-7.94,-0.322
CCOc1nc2cccc(C(=O)OCc3oc(=O)oc3C)c2n1Cc1ccc(-c2ccccc2-c2noc(=O)[nH]2)cc1 [Azilsartan Medoxomil],6.47,-1.67,-8.07,5.02,-2.25
CC(C)OC(=O)CCC/C=C\C[C@@H]1[C@@H](CC[C@@H](O)CCc2ccccc2)[C@H](O)C[C@@H]1O [Latanoprost],1.84,-0.286,20.8,3.23,7.08
O=C1c2cccc3c2[C@H](CCC3)CN1[C@@H]1CN2CCC1CC2 [Palonosetron (hydrochloride)],16.7,-3.75,19.7,2.14,4.37
N[C@@H](Cc1cc(I)c(Oc2cc(I)c(O)c(I)c2)c(I)c1)C(=O)O [L-Thyroxine],12.1,-4.02,7.61,-1.15,1.95
COC(=O)Nc1nc2cc(C(=O)c3ccccc3)ccc2[nH]1 [Mebendazole],9.6,-4.07,8.64,0.057,4.46
CCC(=O)NC[C@@H]1C[C@H]1c1cccc2c1CCO2 [Tasimelteon],25,6.9,-17.9,-3.17,11.5
Nc1ccc(C(=O)NCC(=O)O)cc1 [4-Aminohippuric Acid],3.62,5.22,3.44,-0.693,7.16
CCCCCCCN(CC)CCCC(O)c1ccc(NS(C)(=O)=O)cc1 (racemic) [(±)-Ibutilide (hemifumarate)],17.7,1.14,-7.19,6.3,-6.18
N=C(N)NC(=O)c1nc(Cl)c(N)nc1N [Amiloride (hydrochloride) (hydrate)],10.2,-1.2,-3.37,2.2,2.45
CC(C)CN(C[C@@H](OP(=O)(O)O)[C@H](Cc1ccccc1)NC(=O)O[C@H]1CCOC1)S(=O)(=O)c1ccc(N)cc1 [Fosamprenavir (calcium salt)],0.179,4.76,22.4,-2.19,5.16
CCc1nn(CCCN2CCN(c3cccc(Cl)c3)CC2)c(=O)n1CCOc1ccccc1 [Nefazodone (hydrochloride)],9.32,-3.06,29.1,-9.41,-10.9
CO[C@@]1(NC(=O)C2SC(=C(C(N)=O)C(=O)O)S2)C(=O)N2C(C(=O)O)=C(CSc3nnnn3C)CS[C@@H]21 (stereo not given in full) [Cefotetan (sodium salt)],-4.63,4.7,10.3,7.15,-1.08
